Rows were chosen to be rich in hits. Some 1.2% of all compounds tested hit in one or more screens of this group.
RGS16-Gao HTS = regulators of human RGS16-Galphao interaction; O15492+P09471; bead-based flow cytometry RGS16-Galphao binding, fluorescence; actives lie on both sides; binding response (% of control), % at 10 µM; 0.38% of 220,000 active;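 also: Galphao activated by GDP with aluminum fluoride before binding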
Target sequence (O15492 whole entry, looked up): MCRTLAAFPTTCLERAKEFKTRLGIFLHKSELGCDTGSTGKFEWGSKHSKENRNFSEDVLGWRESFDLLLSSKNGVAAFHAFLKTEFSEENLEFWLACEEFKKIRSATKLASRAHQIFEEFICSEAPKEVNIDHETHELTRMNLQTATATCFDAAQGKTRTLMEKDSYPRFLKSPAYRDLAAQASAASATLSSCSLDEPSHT
Target sequence (P09471 whole entry, looked up): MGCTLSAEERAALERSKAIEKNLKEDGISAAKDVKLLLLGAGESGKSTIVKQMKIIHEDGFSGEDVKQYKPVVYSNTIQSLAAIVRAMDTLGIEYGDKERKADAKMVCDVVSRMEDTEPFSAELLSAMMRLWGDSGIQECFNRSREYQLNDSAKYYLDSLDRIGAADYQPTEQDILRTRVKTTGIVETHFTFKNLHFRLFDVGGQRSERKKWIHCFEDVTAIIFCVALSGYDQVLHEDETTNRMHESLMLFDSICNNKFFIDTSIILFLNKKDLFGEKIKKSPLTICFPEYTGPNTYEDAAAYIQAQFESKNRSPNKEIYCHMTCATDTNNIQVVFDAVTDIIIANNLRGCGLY
RGS8-Gao = modulates binding of RGS8 to human Galphao. AID 1423. multiplexed bead flow cytometry; actives lie on both sides. P09471. 0.34% of 220,000 active. response (percent of control binding), % at 10 µM; in the data active = response below about 60% or above about 140%; inactive = in between;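 also: Galphao activated as the GDP aluminium fluoride complex binding bead-coupled RGS8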
Target sequence (P09471 whole entry, looked up): as above
RGS4-Gao reg = human RGS4-Galphao interaction regulation. Multiplexed bead flow cytometry, RGS4-Galphao binding; actives lie on both sides. P09471. binding response (% of control), % at 10 µM. 0.33% of 220,000 active; in the data active = binding response below about 49% or above about 150%; inactive = in between;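 also: fluorescent Galphao activated with aluminum fluoride binding bead-coupled RGS4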
GSH bead fluor = GSH bead compound fluorescence profile; GSH beads flow cytometry, compound fluorescence 488/530 nm; active compounds read high; fluorescence (KMESF) at 10 µM; 0.25% of 190,000 active; AID 1776; in the data active = fluorescence above about 89;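 also: glutathione beads carrying GST-tagged Bcl family fusion proteins plus one bare bead set; values are compound well signal with DMSO vehicle wells as background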
Avidin bead fluor = avidin bead compound fluorescence profile | 0.38% of 220,000 active | fluorescence (KMESF) at 10 µM | Avidin beads, compound fluorescence 488/530 nm, flow cytometry; active compounds read high; in the data active = fluorescence above about 47
RGS7-Gao = human RGS7-Galphao interaction regulation. P09471. Multiplexed bead flow cytometry, RGS7-Galphao binding; actives lie on both sides. binding response (% of control), % at 10 µM. 0.35% of 220,000 active. AID 1439; in the data active = binding response below about 49% or above about 150%; inconclusive = no clear call, values can overlap the other calls; inactive = in between;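 also: fluorescent Galphao held in activated GDP-AlF4 state binding bead-coupled RGS7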
RGS-Gao = modulates binding between human RGS4 and Galphao | shares compounds with RGS16-Gao HTS | multiplexed bead flow cytometry, RGS–Galpha-o binding | RGS4–Galpha-o binding response, % at 10 µM | 99% of 1,600 active;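 also: fluorescently labeled Galpha-o bound to GDP with aluminium fluoride binding biotinylated RGS beads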
Avidin counter = counter-screen: compounds disrupting biotin binding to avidin beads. shares compounds with RGS16-Gao HTS. streptavidin beads, fluorescein-biotin binding, flow cytometry. inhibition, % at 10 µM. 1,700 tested, under 10 active;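 active = inhibition above 50%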;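 also: median green fluorescence of gated singlet beads compared with DMSO control wells; 0% = DMSO wells and 100% = complete loss of bead fluorescence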
RGS8-Gao single = confirmation of regulators of human RGS8-Galphao interaction; shares compounds with RGS16-Gao HTS; bead-based flow cytometry RGS8-Galphao binding, fluorescence; actives lie on both sides; binding response (% of control), % at 10 µM; 3% of 1,700 active; in the data active = binding response below about 72% or above about 130%; inactive = in between;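 also: Galphao activated as GDP AlF4 complex before binding bead RGS8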
RGS7-Gao single = RGS7-Galphao interaction regulation, single point confirmation; bead-based flow cytometry RGS7-Galphao binding; actives lie on both sides; 7.8% of 1,700 active; shares compounds with RGS16-Gao HTS; AID 1837; response (percent of control binding), % at 10 µM; in the data active = response below about 75% or above about 130%; inactive = in between;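 also: fluorescent Galphao activated with GDP and aluminum fluoride binding bead-coupled RGS7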
RGS16-Gao single = confirmation of regulators of human RGS16-Galphao interaction | shares compounds with RGS16-Gao HTS | bead-based flow cytometry, RGS16-Galphao binding; actives lie on both sides | response (% of control binding), % at 10 µM | 4% of 1,700 active | AID 1838; in the data active = response below about 74% or above about 130%; inactive = in between;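 also: Galphao activated as the GDP aluminium fluoride complex binding bead-coupled RGS16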
RGS4-Gao single = confirmation of regulators of human RGS4-Galphao interaction; shares compounds with RGS16-Gao HTS; RGS4-Galphao binding, multiplexed bead flow cytometry; actives lie on both sides; binding response (% of control), % at 10 µM; 4% of 1,700 active; AID 1840; in the data active = binding response below about 74% or above about 130%; inactive = in between
RGS19-Gao single = confirmation of regulators of human RGS19-Galphao interaction | bead-based flow cytometry RGS19-Galphao binding; actives lie on both sides | response (percent of control binding), % at 10 µM | 5% of 1,700 active | shares compounds with RGS16-Gao HTS; in the data active = response below about 50% or above about 160%; inactive = in between;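 also: 100% = no compound control and 0% = blank background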
The depositor's hits bear a star; ? = inconclusive; . = not tested or not shown; + = active, no number; [ ] = remark or other dose. Unless noted, no rule for the calls is given here.

SMILES	RGS16-Gao HTS	RGS8-Gao	RGS4-Gao reg	GSH bead fluor	Avidin bead fluor	RGS7-Gao	RGS-Gao	Avidin counter	RGS8-Gao single	RGS7-Gao single	RGS16-Gao single	RGS4-Gao single	RGS19-Gao single
COc1cc(C(=O)NNC(=O)c2ccc(NC(C)=O)cc2)cc(OC)c1OC	11*	14*	23*	8	1	17*	.	-1	107	210*[activator]	132*[activator]	165*[activator]	255*[activator]
Cc1ccc(-n2c(C)cc(C(=O)COc3c(CO)cc(F)cc3CO)c2C)cc1C	332	153*[activator]	116	10	4	115	116*	2	105	104	104	103	108
COc1ccc2c(c1OC)C(=O)N1N=C(c3ccc(F)cc3)CC21 (configuration not stated)	98	101	97	17	10	99	.	.	.	.	.	.	.
Cc1ccc(S(=O)(=O)N2CCCCC2)cc1NC(=O)COC(=O)c1ccccc1F	119	105	106	7	10	107	.	.	.	.	.	.	.
COc1cccc(NC(=O)c2ccccc2-c2nc(-c3ccc(F)cc3)no2)c1	.	.	.	33	.	.	.	0	100	97	103	102	98
Nc1cccnc1Sc1ccc([N+](=O)[O-])cn1	-30	5.6*	4.3*	8	-2	5.8*	.	-2	91	131*[activator]	94	105	95
O=C(Cn1cc2c(n1)CCCCC2)Nc1ccccc1Br	14*	28*	25*	.	1	?	.	2	98	99	96	98	90
O=C(O)CSc1ccc(NC(=O)Nc2ccccc2F)cc1	102	101	98	.	4	?	.	.	.	.	.	.	.
CCC(C)NC(=O)CCC(=O)NNc1nc2ccccc2c2nc(C)nn12 (configuration not stated)	100	99	97	8	5	96	.	.	.	.	.	.	.
O=S(=O)(c1ccccc1)N(CC1CO1)c1cccc2ccccc12 (configuration not stated)	110	104	102	57	12	105	.	.	.	.	.	.	.
CCOC(=O)C1=C(Cc2ccc(OC)cc2)C(=O)c2ccccc2C1=O	57	74	73	63	1	74	.	.	.	.	.	.	.
C=CCN(C(=O)CSc1nc2c(sc3ccccc32)c(=O)n1CCN(CC)CC)c1ccccc1	106	101	100	18	6	101	.	.	.	.	.	.	.
O=C(N1CCN(c2ccccc2)CC1)C12CC3CC(CC(C3)C1)C2	106	103	105	23	12	104	.	.	.	.	.	.	.
CC(C)(C)c1ccc(/C=C2\SC(=O)N(CCNC(=O)c3cccc(S(=O)(=O)N4CCOCC4)c3)C2=O)cc1	108	110	101	17	12	103	.	.	.	.	.	.	.
COc1cc2c(cc1NC(=O)CSc1nnc(Cc3cccs3)n1C)oc1ccccc12	314*[activator]	128	315*[activator]	45	105*	248*[activator]	.	1	102	104	103	102	93
CC(=O)c1ccc(NC(=O)N2C3CCC2CC(O)(c2cccnc2)C3)cc1 (configuration not stated)	94	96	94	19	5	90	.	.	.	.	.	.	.
O=C(O)CCCC(=O)Nc1cccc2cccnc12	71	88	107	20	89*	151*[activator]	107*	1	96	95	99	98	93
CCOC(=O)c1ccc[n+](CC(=O)c2ccc(OC)cc2)c1	106	101	99	10	5	105	.	.	.	.	.	.	.
Cn1cccc1/C=C1\SC(=O)N(CC(=O)Nc2ccc(Cl)cc2)C1=O	98	98	102	14	.	100	.	.	.	.	.	.	.
C=CCOc1ccc(CNCCc2ccc(S(N)(=O)=O)cc2)cc1	96	101	98	9	3	99	.	.	.	.	.	.	.
CCC(=O)N1CCN(c2ccc(Cl)cc2NC(=O)c2ccc3c(c2)OCCO3)CC1	-0.4*	6.1*	0.4*	42	-4	2.0*	.	2	100	96	99	99	98
Cc1cc(C(=O)N2CCN(CCc3ccccc3)CC2)no1	303*[activator]	172*[activator]	227*[activator]	30	.	224*[activator]	.	1	93	58*	70*	73*	39*
Cc1cccc(NC(=O)C2Cc3ccccc3CN2C(=O)OCc2ccccc2)c1C (configuration not stated)	12*	79	91	6	6	90	91*	-2	111	102	118	102	116
OCC(O)C(O)C(O)C(O)c1nc2ccccc2[nH]1 (configuration not stated)	95	96	97	12	11	?	.	.	.	.	.	.	.
COC(CNC(=O)c1c[nH]c2ccc(S(=O)(=O)N3CCC4(CC3)OCCO4)cc2c1=O)OC	70	90	95	26	3	96	.	.	.	.	.	.	.
SMILES	RGS16-Gao HTS	RGS8-Gao	RGS4-Gao reg	GSH bead fluor	Avidin bead fluor	RGS7-Gao	RGS-Gao	Avidin counter	RGS8-Gao single	RGS7-Gao single	RGS16-Gao single	RGS4-Gao single	RGS19-Gao single
CCCC(=O)Nc1ccc(-c2nc3cc(C)ccc3o2)cc1	100	101	102	30	10	101	.	.	.	.	.	.	.
Cc1ccc2cc(CCNS(=O)(=O)c3ccc(F)cc3)c(=O)[nH]c2c1C	50	60*	55	19	4	46*	55*	0	99	93	97	97	102
Cc1cccc(CSc2ncccc2C(=O)O)c1	285*[activator]	135	122	21	23	105	122*	2	96	93	91	93	70
Cc1cccc(C)c1NC(=O)CSC(=O)c1sc2ccccc2c1Cl	-2.1*	22*	-6.1*	.	-1	?	.	-1	99	97	97	100	92
Cc1ccc2nc(C)c3c(c2c1)SCC3	193*[activator]	103	207*[activator]	.	102*	?	.	0	101	100	102	101	107
CCc1nnc(NC(=O)c2cccc(S(=O)(=O)N3CCN(c4ccccc4)CC3)c2)s1	145	127	140	27	5	150*[activator]	140*	0	103	102	103	105	108
CC1CCC2(CC1)NC(CO)(CO)CO2 (configuration not stated)	70	94	98	22	15	97	.	.	.	.	.	.	.
Cc1ccc(CN2CCN(Cc3cnc(N4CCOCC4)s3)CC2CCO)o1 (configuration not stated)	104	102	101	11	21	99	.	.	.	.	.	.	.
CC1(C(=O)N/N=C/c2ccc([N+](=O)[O-])o2)CC1(Br)Br (configuration not stated)	13*	78	88	14	7	84	88*	2	101	98	98	101	90

Screening results: PubChem, NMMLSC
